Reference: PubChem BioAssay (Tox21)
Inconclusive results are not listed. The source made the active and inactive calls. The call rests on the fitted dose curve.

What was measured:
[1] = biological target: Acetylcholinesterase (Homo sapiens) (UniProt P22303); experiment: Acetylcholinesterase (AChE) small molecule antagonists: colormetric cell-based qHTS assay (AID 1347395); further: nearly all actives have a fitted effect of over 30% in size; further: potency means the concentration at half of the fitted maximal effect
How it was run: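 In this cell-based qHTS, attached SH-SY5Y cells were treated with test chemicals for 30 min, after which acetylthiocholine hydrolysis was followed by DTNB colour development over 90 min at 37 C.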

[2] = biological target: Acetylcholinesterase (Homo sapiens) (UniProt P22303); experiment: Acetylcholinesterase (AChE) small molecule antagonists: enzyme-based qHTS assay (AID 1347397); conditions: Potency: AChE enzyme activity inhibition; outcome: AChE enzyme activity inhibition; further: nearly all actives have a fitted effect of over 55% in size; further: potency means the concentration at half of the fitted maximal effect
How it was run: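 Recombinant human AChE (50 mU/mL) preincubated with compound 30 min at room temperature; acetylthiocholine plus DTNB then added, and thiocholine formation read colorimetrically after 10 min at room temperature. DMSO served as vehicle control.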

[3] = biological target: Acetylcholinesterase (Homo sapiens) (UniProt P22303); experiment: Acetylcholinesterase (AChE) small molecule antagonists: fluorescence cell-based qHTS assay (AID 1347398); conditions: Potency: AChE activity; outcome: AChE activity; further: nearly all actives have a fitted effect of over 50% in size; further: potency means the concentration at half of the fitted maximal effect
How it was run: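 SH-SY5Y cells (2000/well), attached overnight, incubated with compound 30 min at 37 C. Acetylthiocholine plus Thiolite Green then added for 40 min at room temperature. Thiocholine fluorescence (Ex/Em 490/520 nm) reports cellular AChE activity.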

[4] = biological target: Acetylcholinesterase (Homo sapiens) (UniProt P22303); experiment: Acetylcholinesterase (AChE) small molecule antagonists: enzyme-based qHTS assay with human liver microsomes (AID 1347399); conditions: Potency: qHTS inhibition; outcome: qHTS inhibition; further: nearly all actives have a fitted effect of over 60% in size
How it was run: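 Recombinant human AChE (50 mU/mL in the enzyme mix) and human liver microsomes (0.25 mg/mL final) were preincubated with compound and NADPH (0.25 mg/mL final) for 30 min at 37 C. Acetylthiocholine/DTNB was then added; thiocholine was read colorimetrically after 10 min at room temperature.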
On the % scale 0 is the no-effect control and ±100 the full control effect.

Sequence of Acetylcholinesterase (Homo sapiens) (P22303 whole entry, looked up): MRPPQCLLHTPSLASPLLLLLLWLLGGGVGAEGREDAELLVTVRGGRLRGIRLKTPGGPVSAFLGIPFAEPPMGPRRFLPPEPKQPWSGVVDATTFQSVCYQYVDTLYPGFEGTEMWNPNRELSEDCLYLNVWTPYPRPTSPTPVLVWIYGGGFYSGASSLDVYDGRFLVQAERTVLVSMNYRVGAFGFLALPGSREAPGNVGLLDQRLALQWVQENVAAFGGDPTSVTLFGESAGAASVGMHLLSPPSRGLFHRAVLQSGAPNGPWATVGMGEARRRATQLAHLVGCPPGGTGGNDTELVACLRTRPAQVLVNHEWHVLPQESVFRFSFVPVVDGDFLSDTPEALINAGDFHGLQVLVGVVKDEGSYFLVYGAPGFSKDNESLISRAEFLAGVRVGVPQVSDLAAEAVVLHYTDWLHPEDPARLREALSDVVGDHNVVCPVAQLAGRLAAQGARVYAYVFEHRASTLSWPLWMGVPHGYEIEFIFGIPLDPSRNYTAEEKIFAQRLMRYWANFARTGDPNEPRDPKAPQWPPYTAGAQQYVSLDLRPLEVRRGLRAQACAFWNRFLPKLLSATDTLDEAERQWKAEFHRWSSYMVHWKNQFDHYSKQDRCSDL

Cn1c(=O)c2[nH]cnc2n(C)c1=O
inactive: Potency [1] | Potency [2] | Potency [3] | Potency [4]

CCc1ccccc1O
inactive: Potency [1] | Potency [2] | Potency [3] | Potency [4]

CC(=O)N(O)CCCCCNC(=O)CCC(=O)N(O)CCCCCNC(=O)CCC(=O)N(O)CCCCCN
inactive: outcome [1] | outcome [2] | outcome [3] | outcome [4]

N#CCC(=O)O
inactive: Potency [1] | Potency [2] | Potency [3] | Potency [4]

CCCC(O)C(O)CO (stereo unspecified)
inactive: Potency [1] | Potency [2] | Potency [3] | Potency [4]

CS(=O)(=O)c1ccc([C@@H](O)[C@@H](CO)NC(=O)C(Cl)Cl)cc1
inactive: Potency [1] | Potency [2] | Potency [3] | Potency [4]

CC(C)C(=O)OC/C=C/c1ccccc1
inactive: Potency [1] | Potency [2] | Potency [3] | Potency [4]

CC(=O)O[C@@H]1CC2C3CCc4cc(OC(=O)c5ccccc5)ccc4C3CCC2(C)[C@H]1OC(C)=O (stereo partly specified)
inactive: Potency [1] | Potency [2] | Potency [3] | Potency [4]

CC(=O)CCC(=O)O
inactive: Potency [1] | Potency [2] | Potency [3] | Potency [4]

COc1cccc(OC)c1O
inactive: Potency [1] | Potency [2] | Potency [3] | Potency [4]

O=C(OCc1ccccc1)c1ccccc1
inactive: Potency [1] | Potency [2] | Potency [3] | Potency [4]

C[C@H]1[C@H]2CC[C@H]3[C@@H]4CC=C5C[C@@H](N(C)C)CC[C@]5(C)[C@H]4CC[C@]23CN1C
inactive: Potency [1] | Potency [2] | Potency [3] | Potency [4]

Cc1occc(=O)c1O
inactive: Potency [1] | Potency [2] | Potency [3] | Potency [4]

C=C(C)CNCC
inactive: Potency [1] | Potency [2] | Potency [3] | Potency [4]

O=C(c1ccccc1)C(O)c1ccccc1 (stereo unspecified)
inactive: Potency [1] | Potency [2] | Potency [3] | Potency [4]

CN[C@@H]1[C@H](O)[C@H](NC)[C@H]2O[C@@]3(O)C(=O)C[C@@H](C)O[C@H]3O[C@@H]2[C@H]1O
inactive: Potency [1] | Potency [2] | Potency [3] | Potency [4]

C=C(C)C(=O)OCC(C)C
inactive: Potency [1] | Potency [2] | Potency [3] | Potency [4]

O=C(O)CCCCCC(=O)O
inactive: Potency [1] | Potency [2] | Potency [3] | Potency [4]

OCCCCCCCCCCCCBr
inactive: Potency [1] | Potency [2] | Potency [3] | Potency [4]

O=c1cc(O)c(Cl)c[nH]1
inactive: Potency [1] | Potency [2] | Potency [3] | Potency [4]

Cc1cc(=O)n(-c2ccccc2)n1C
inactive: Potency [1] | Potency [2] | Potency [3] | Potency [4]

CC(=O)O[C@]1(C(C)=O)CC[C@H]2[C@@H]3C=C(C)C4=CC(=O)CC[C@]4(C)[C@H]3CC[C@@]21C
inactive: Potency [1] | Potency [2] | Potency [3] | Potency [4]

Nc1nc(Cl)nc2c1ncn2[C@H]1C[C@H](O)[C@@H](CO)O1
inactive: Potency [1] | Potency [2] | Potency [3] | Potency [4]

C[C@]12C=CC(=O)C=C1CC[C@@H]1[C@@H]2C(=O)C[C@@]2(C)[C@H]1CC[C@]2(O)C(=O)CO
inactive: Potency [1] | Potency [2] | Potency [3] | Potency [4]

N[C@@H](CCC(=O)Nc1ccc([N+](=O)[O-])cc1)C(=O)O
inactive: Potency [1] | Potency [2] | Potency [3] | Potency [4]

CCOC(=O)CC1(C)OCC(C)O1 (stereo unspecified)
inactive: Potency [1] | Potency [2] | Potency [3] | Potency [4]

COc1cc(-c2ccc(=O)[nH]n2)ccc1OC(F)F
inactive: Potency [1] | Potency [2] | Potency [3] | Potency [4]

CC(O)(P(=O)(O)O)P(=O)(O)O
inactive: Potency [1] | Potency [2] | Potency [3] | Potency [4]

NNc1nc(-c2ccc([N+](=O)[O-])cc2)cs1
inactive: Potency [1] | Potency [2] | Potency [3] | Potency [4]

CCc1ccc2c(c1)C(=O)c1ccccc1C2=O
inactive: Potency [1] | Potency [2] | Potency [3] | Potency [4]

CCCCC(CC)COC(=O)c1ccccc1C(=O)O (stereo unspecified)
inactive: Potency [1] | Potency [2] | Potency [3] | Potency [4]

O=C(O)Cc1cccc2ccccc12
inactive: Potency [1] | Potency [2] | Potency [3] | Potency [4]

O=Cc1ccc(Cl)c([N+](=O)[O-])c1
active: Potency [1] 39.9 µM
inactive: Potency [2] | Potency [3] | Potency [4]

NNc1nc(-c2ccccc2)cs1
inactive: Potency [1] | Potency [2] | Potency [3] | Potency [4]

O=C(O)c1cc(Cl)cc(Cl)c1
inactive: Potency [1] | Potency [2] | Potency [3] | Potency [4]

C#CC1(O)CC[C@H]2[C@@H]3CCC4=CCCC[C@@H]4[C@H]3CC[C@@]21C (stereo partly specified)
inactive: Potency [1] | Potency [2] | Potency [3] | Potency [4]

CCN(CCO)CCCC(C)Nc1ccnc2cc(Cl)ccc12 (stereo unspecified)
inactive: activity, negative = inhibition [1] -5.02% [at 10.5 µM] | activity change, negative = inhibition [2] -2.76% [at 10.5 µM] | activity change, negative = inhibition [3] -7.12% [at 10.5 µM] | activity change, negative = inhibition [4] -0.168% [at 10.5 µM]

C/C=C/C(=O)N(CC)c1ccccc1C
inactive: Potency [1] | Potency [2] | Potency [3] | Potency [4]

CCCCOCC(C)OCC(C)O (stereo unspecified)
active: Potency [2] 57.8 µM | Potency [3] 29 µM
inactive: Potency [1] | Potency [4]
